# SKBR3 24h inh: SK-BR-3 proliferation inhibitors | SK-BR-3 viability, CellTiter-Glo ATP luminescence, 24 h; hits give low values | viability, % at 10 µM | 41,000 tested, 0.47% active;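 active = viability at or below the median of all test compounds minus 3 SD, in both replicates if run twice, cut at about 45% in these data; inconclusive = duplicate replicates that disagree with each other; inactive = viability above that cutoff in every replicate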;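 note: 100% = median untreated cell wells and 0% = median positive control drug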
# Htt clearance: compounds clearing mutant huntingtin protein; HeLa Exon1htt(103Q)mCFP, aggregate imaging; zero = plate's median compound well; inhibition, % at 1.5 µM; 47,000 tested, 0.42% active; AID 853;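 active = inhibition of aggregate fluorescence above about 70%, also judged a hit by eye on the cell image, limit read from the data, passing the limit was not always enough; inconclusive = no rule stated for this call; inactive = not judged a hit on image review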;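 note: cells exposed to compound for three days before fixation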
# WNV protease inh: inhibitors of West Nile virus NS2B-NS3 protease. WNV NS2B-NS3 protease, fluorogenic substrate Ex360/Em465; hits give low values. z-score (concentration not given with the values). P06935. 65,000 tested, 0.18% active. AID 577; in the data active = z-score below about -3
# Target sequence (P06935 1371-1501 limits assumed): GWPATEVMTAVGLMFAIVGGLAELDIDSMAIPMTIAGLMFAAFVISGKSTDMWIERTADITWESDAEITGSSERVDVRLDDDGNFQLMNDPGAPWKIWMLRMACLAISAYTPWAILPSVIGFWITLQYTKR
# Target sequence (P06935 1502-1679 limits assumed): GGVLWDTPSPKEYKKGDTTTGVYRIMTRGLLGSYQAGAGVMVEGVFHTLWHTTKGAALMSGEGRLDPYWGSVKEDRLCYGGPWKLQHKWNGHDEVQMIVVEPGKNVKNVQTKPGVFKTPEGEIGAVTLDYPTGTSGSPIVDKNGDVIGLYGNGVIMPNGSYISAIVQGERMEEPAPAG
# Starred values were filed as active, the others as inactive; ? = inconclusive; / = no result given; ! = not confirmed by another sample. Shown are actives, neighbours in structure and some others; about 0.64% of the full set was active somewhere.
SMILES,SKBR3 24h inh,Htt clearance,WNV protease inh
Cn1c(C(=O)O)c(CC(=O)Nc2ccccc2F)c2ccccc21,30*,10,1.2
CCN(Cc1ccccc1)C(=O)c1ccccc1C,/,-11,-3.5*
CCOc1cc(C2C(C(=O)OCC(C)C)=C(C)N=C3SCCC(=O)N32)ccc1OC(C)=O (centres undefined),116,/,-0.14
Cc1ccc(CNC(=O)CN(C)S(=O)(=O)c2cccc3cccnc23)cc1,/,/,-1.3
Cc1cc(NC(=O)CSc2nc(C3CC3)nc3sc4c(c23)CCC(C)C4)no1 (centres undefined),62,72*,0.65
O=C(O)c1ccccc1C(=O)N(Cc1ccccc1)Cc1ccccc1,/,44,/
COc1ccc2[nH]c(=O)c(CN(CCN(C)C)C(=O)NCc3ccccc3)cc2c1,/,/,-0.08
CC1=C(C#N)C(=O)OC(C)(C)C1,96,-34,-8.2*
CC1(C)CC(=O)C(C=NCCCN2CCOCC2)=C(O)C1,88,-5,0.01
CCOc1cc(N2CCOCC2)c(OCC)cc1NC(=O)COc1ncnc2ccccc12,/,-57,/
O=C(OCCN1C(=O)c2ccccc2C1=O)C1CCN(S(=O)(=O)c2cccs2)CC1,92,28,0.1
COC(=O)Cc1cc(=O)n2[nH]c(C(F)(F)F)nc2n1,/,39,/
O=C(CCCc1ccccc1)N1CCc2ccccc21,91,/,-0.68
Cn1c(Oc2ccccc2NCc2cccc(Br)c2)cc(=O)n(C)c1=O,/,41,/
CN(C)/C=C1/Sc2ccccc2C1=O,128,/,-4.1*
CC(=O)Nc1nc2ccccc2n1CCOc1ccccc1Cl,/,43,-5.6*
COc1ccc(Nc2nc(C)cc(C)c2C#N)cc1,110,/,-0.27
CON(C)c1nc(OCCNC(=O)OCc2ccc(Cl)cc2Cl)nc(N(C)C)n1,/,46,-0.4
CCOC(=O)CS(=O)(=O)c1nc(-c2ccc(F)cc2)cc(C(F)(F)F)n1,26*,/,1.4
CCOC(=O)C1=C(CS(=O)(=O)c2ccc(F)c(C)c2)NC(=O)NC1c1ccc(O)c(O)c1 (centres undefined),/,/,1.6
COc1cccc(CNC(=O)Cn2cccc2)c1,/,5,-0.25
CCC(C)NC(=O)CS(=O)Cc1nc(-c2ccccc2C)oc1C (centres undefined),/,2,0.5
Cc1ccc(C)c2[nH]c(=O)c(CN(CCCN(C)C)C(=O)NCc3ccccc3)cc12,44*,/,1.8
COc1ccc(S(=O)(=O)Nc2cc(C)cc(C)n2)c2ccccc12,106,86*,0.86
CCN(CC)c1ccc2cc(C(N)=O)c(=O)oc2c1,/,5,/
SMILES,SKBR3 24h inh,Htt clearance,WNV protease inh
O=C(OCC(=O)N1CCN(C(=O)c2ccco2)CC1)c1ccccc1OCc1ccc(Cl)cc1,/,/,-1.4
O=C(NCc1cc(C(F)(F)F)cc(C(F)(F)F)c1)C1CC(c2cccc([N+](=O)[O-])c2)=NO1 (centres undefined),/,6,/
CCOc1ccccc1N(CC(=O)NC1CCCC1)C(=O)CCC(=O)Nc1cc(C)on1,92,30,-8.6*
CC1CCN(C2=NC(=O)/C(=C/c3cn(-c4ccccc4)nc3-c3cccc(S(=O)(=O)N(C)C)c3)S2)CC1,/,44,/
CCOc1ccc(Br)cc1CC(=O)O,129,75*,0.04
CC(c1cccnc1)N(CCN(C)C)C(=O)Nc1ccc(Cl)cc1 (centres undefined),/,-320,/
Cc1ccc(C(=O)N2c3ccccc3N(Cc3ccccc3)C(=O)C2(C)C)cc1,/,5,/
CCc1ccccc1NS(=O)(=O)c1ccc2[nH]cc(C(=O)NCC3CCCO3)c(=O)c2c1 (centres undefined),75,94*,-0.67
Cc1cccc(C2(c3cccc(C)c3)OC(=O)c3ccccc32)c1,/,18,/
Cn1cc(Cl)nc1C(O)c1ccccc1 (centres undefined),101,/,-0.71
CCOC(=O)/C=C/S(=O)(=O)c1ccc(NC(C)=O)cc1,3.0*,26,2.2
O=C(CCN1C(=O)c2ccccc2C1=O)Nc1ccc(S(=O)(=O)N2CCOCC2)cc1,104,-3,-1.3
NCC[C@H](O)C(=O)N[C@@H]1C[C@H](N)[C@@H](O[C@H]2O[C@H](CN)[C@@H](O)[C@H](O)[C@H]2O)[C@H](O)[C@H]1O[C@H]1O[C@H](CO)[C@@H](O)[C@H](N)[C@H]1O,87,/,1.1
CCC(C)N(C(=O)CSc1nc(-c2ccccc2)cs1)C1CCS(=O)(=O)C1 (centres undefined),/,-16,/
Cc1cc(NC(=O)CSc2nc(C(C)C)nc3sc4c(c23)CCCC4)no1,72,/,-0.04
CCOC(=O)c1c(NC(=O)CSc2nnc(-c3ccccc3C)n2C)sc(C(C)=O)c1C,71,76*,1.4
CSc1ccc(Cn2nnc(C(=O)Nc3ccc(C)c(C)c3)c2N)cc1,/,43,/
Cc1noc(C)c1CSc1nnc(-c2ccncc2)n1-c1ccc(Cl)c(Cl)c1,/,/,-0.56
COc1ccc(CNc2cc(C)nc3ncnn23)c(OC)c1,40*,54,0.42
CC(C(=O)Oc1ccc2c(c1)OCO2)N1C(=O)c2ccccc2C1=O (centres undefined),36*,/,2.4
Cc1ccc(C)c(-c2nn(-c3cc(N4CCN(CCO)CC4)ccc3[N+](=O)[O-])c(=O)c3ccccc23)c1,/,7,/
CC1(C)Cc2ccccc2-c2nnc(SCC(=O)N3CCN(c4ccccc4)CC3)n21,93,20,-0.28
CC(C)n1c(-c2cccnc2)nc2cnccc21,97,/,-9.4*
CC(=O)Nc1sc(C)c(C)c1C(=O)OC1CCOC1=O (centres undefined),/,/,-0.36
C=CCn1c(NCCc2ccccc2)nc2c1c(=O)n(C)c(=O)n2C,77,-61,1.9
SMILES,SKBR3 24h inh,Htt clearance,WNV protease inh
CCNC(=O)C1CC(=O)N(c2ccc(Br)cc2)C1 (centres undefined),89,5,0.29
Cc1cc(O)ccc1C1(c2ccc(O)cc2C)OC(=O)c2ccccc21,/,70*,/
CC(C)(C)OC(=O)N1CCC[C@H]1C(=O)NCC1CCC(C(=O)O)CC1 (some centres undefined),95,/,-0.27
C=CCn1c(COc2ccccc2)nnc1SCc1ccc(C#N)cc1,91,54,-0.77
Cc1c(NC(=O)Cn2cnc3c(=O)n(C)c(=O)n(C)c32)cccc1-c1nc2ccccc2o1,99,-53,-0.48
[O-][N+]1=c2ccc(Nc3ccccc3)cc2=NC12CCCCC2,46,-115,-2.6
CCCn1c(NCc2ccc(N(C)C)cc2)nc2ccccc21,/,-4,0.81
COc1cc2c(=O)n(Cc3ccco3)c(=O)n(CC(=O)c3ccc(Br)cc3)c2cc1OC,56,/,-1.1
O=C(NCc1ccc(C(F)(F)F)cc1)C1CC(c2c(Cl)cccc2Cl)=NO1 (centres undefined),/,-21,/
Cc1ccc(OCc2nc(-c3ccc(-n4cccc4)cc3)no2)cc1C,/,38,/
Cc1ccc(Nc2nc(C(=O)N3CCC(C(=O)N4CCN(C)CC4)CC3)cs2)cc1,50,-2,-0.03
CC(C)CCN1CC(C(=O)NCc2ccc(F)cc2)CC1=O (centres undefined),/,/,-4*
Clc1ccc(OCCCn2cncn2)cc1Cl,84,-42,0.93
O=C(CCC1CCCC1)N1CCN(C(=O)c2ccco2)CC1,81,72*,0.69
Cc1onc(-c2ccccc2Cl)c1C(=O)NCCn1c(C)cc2ccccc21,/,/,-0.56
O=C(COC(=O)c1cccc(C(=O)OCC(=O)NC2CCCCC2)n1)NC1CCCCC1,/,-67,-1.3
Cc1ccc(NS(=O)(=O)c2cc(C(=O)O)ccc2Cl)cc1,85,/,0.44
CC(C)NCC(O)Cn1c2c(c3ccccc31)CCc1c-2cnn1-c1ccccc1 (centres undefined),2.2*,/,-0.71
Nc1nnc(CCN2C(=O)CSC2=O)s1,40*,45,1.1
CNCCCN1c2ccccc2CCc2ccccc21,76,/,-6.7*!

# High-throughput results deposited in PubChem BioAssay by several laboratories.
